The source of these data is PubChem BioAssay AID828 (The Scripps Research Institute Molecular Screening Center, 2007).

Hit rate of the full screen: of about 140,000 compounds, about 550 (0.39%) were called active. This is one part of a sample in which actives are shown more often than they occur. No stated cut-off is given here; in the data, active means inhibition above about 27%; inactive means the rest.

Sequence of Galanin receptor type 2 (Homo sapiens) (O43603 whole entry, looked up): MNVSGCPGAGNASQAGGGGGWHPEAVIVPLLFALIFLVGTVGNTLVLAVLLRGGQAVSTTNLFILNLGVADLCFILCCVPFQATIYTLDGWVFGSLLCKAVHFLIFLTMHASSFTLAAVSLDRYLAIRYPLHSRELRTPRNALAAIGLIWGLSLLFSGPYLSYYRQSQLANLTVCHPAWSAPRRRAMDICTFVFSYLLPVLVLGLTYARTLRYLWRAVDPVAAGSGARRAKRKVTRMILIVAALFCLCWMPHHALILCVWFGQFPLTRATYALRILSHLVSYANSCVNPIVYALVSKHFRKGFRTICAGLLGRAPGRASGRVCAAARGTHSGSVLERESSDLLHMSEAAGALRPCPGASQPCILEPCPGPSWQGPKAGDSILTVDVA

This assay has as its target Galanin receptor type 2 (Homo sapiens) (UniProt O43603). In words: GALR2 antagonists in receptor-expressing cells, primary screen (AID 828).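 Further: cells stimulated with galanin 1-16 at roughly its EC80; 0% = agonist challenge control and 100% = basal control without agonist.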 The note with it: antagonist mode, at 4 µM, stronger effect = higher value.
In general, inhibition refers to the change of the read-out against control, counted positive when it falls. In the case of `O=C(COc1cccc(F)c1)Oc1ccc(C(=O)c2ccccc2)cc1`, the inhibition is 5.19% (inactive).

`COc1cc2c(cc1O)[C@H](Cc1ccc(Oc3cc(C[C@@H]4NCCc5cc(OC)c(O)cc54)ccc3O)cc1)NCC2`: the inhibition was 1.51% (inactive).

On to `CC(=O)Nc1ccc(S(=O)(=O)NC(C)C(=O)OCC(=O)NC2CCCC2)cc1` (stereo not drawn), for which the inhibition is 11.3% (inactive).

For `CCOC(=O)/C(N=Nc1cc(C(=O)O)cc(C(=O)O)c1)=C(\O)CCl`, the inhibition was -4.09% (inactive).

On to `O=C(CNC(=O)OCc1ccccc1)Oc1cc2oc(=O)cc(-c3ccccc3)c2cc1Cl`, for which the inhibition is 31.1% (active).

For `Cc1ccc(Nc2nc(CSc3nnc(-c4ccncc4)n3-c3ccccc3C)cs2)cc1`, the inhibition was -7.55% (inactive).

In the case of `COc1ccc(NC(=O)c2nc(-n3nc(C)cc3C)ccc2Cl)cc1Cl`, the inhibition was -4.22% (inactive).

For the compound `Cc1ccc(F)cc1NC(=O)Cc1nn(C)c(=O)c2ccccc12`, the inhibition is 39.3% (active).

With `COc1ccc(-c2nn(C)c(=O)c3ccccc23)cc1NC(=O)COc1ccccc1`, the inhibition was 2.22% (inactive).

As to `CCOC(=O)c1c(NC(=S)NC(=O)/C=C/c2cccs2)sc(C)c1C`, the inhibition was -8.3% (inactive).

Regarding `CCn1c(=O)cc(SCC(=O)NCCC2=CCCCC2)c2ccccc21`, the inhibition was -16% (inactive).

Consider `COc1ccc([N+](=O)[O-])cc1NC(=O)c1ccc(N(Cc2ccccc2C)S(C)(=O)=O)cc1`, for which the inhibition is 10.8% (inactive).

Take `O=C(/C=C/Sc1ncn[nH]1)c1ccc(Cl)cc1`: the inhibition is 36.3% (active).

As to `CCC1C=C(c2ccccc2)C=CN=C1N(CC)CC` (stereo not drawn), the inhibition is 15% (inactive).

Take `O=C(CNC(=O)c1ccc(-c2ccccc2)cc1)OCc1ccc(Cl)cc1`: the inhibition is 9.65% (inactive).

On to `Cc1ccc(-n2c(C)cc(C(=O)CSc3nnc4ccccn34)c2C)cc1`, for which the inhibition is 3.5% (inactive).

As to `COc1ccc(CNC(=O)CN(Cc2ccc(Cl)cc2)S(C)(=O)=O)cc1`, the inhibition was -0.09% (inactive).

Consider `CS(=O)(=O)N(CC(=O)Nc1ccc(Cl)c(Cl)c1)C1CCCCC1`, for which the inhibition is -3.02% (inactive).

As to `CCCN(CCC)C(=S)Nc1cc(C(=O)OC)ccc1C(=O)OC`, the inhibition is 0.52% (inactive).

For `COc1ccc(C)cc1NC(=O)c1[nH]c(C)c(C(C)=O)c1C`, the inhibition is 27.2% (active).

For `CC(=O)Nc1ccc(NC(=O)C(C)OC(=O)c2ccccc2C(=O)c2ccc(Cl)c([N+](=O)[O-])c2)cc1` (stereo not drawn), the inhibition is 25.8% (inactive).

With `Cc1nn(Cc2ccc(Cl)cc2)c(Cl)c1/C=N/NC(=O)c1cccnc1`, the inhibition is 10.9% (inactive).

Take `Nc1nc(SCC(=O)NCCN2CCOCC2)nc2sc3c(c12)CCC3`: the inhibition is 15.2% (inactive).

As for `O=C(Nc1ccc(Cl)cc1)c1ccsn1`, the inhibition was 12.1% (inactive).

Consider `NS(=O)(=O)c1ccc(NC(=O)COC(=O)C2(c3ccc(F)cc3)CCCC2)cc1`, for which the inhibition is 10.9% (inactive).

Consider `Cc1cccc(C(=O)NCC(=O)OCC(=O)N2CC3(C)CC2CC(C)(C)C3)c1` (stereo not drawn), for which the inhibition is 1.61% (inactive).

Regarding `Cc1cc(C(=O)COC(=O)CNC(=O)c2ccc(F)cc2)c(C)n1Cc1ccco1`, the inhibition is 3.46% (inactive).

As for `COC(C(=O)Nc1ccc(S(=O)(=O)Nc2ccc(C)c(C)c2)cc1)c1ccccc1` (stereo not drawn), the inhibition was 0.51% (inactive).

Consider `Cc1cc(C)nc(SC2CCCCC2NS(=O)(=O)c2ccc(Cl)cc2)n1` (stereo not drawn), for which the inhibition was -14.2% (inactive).

As to `CCCCN(C)CCC(=O)Nc1ccc(Cl)cc1`, the inhibition was 9.01% (inactive).

As to `CCc1ccc2c(c1)C1(NN=C(c3ccccc3)S1)C(=O)N2` (stereo not drawn), the inhibition was 28.2% (active).

As for `CCN(C(=O)COC(=O)c1cc(NS(=O)(=O)c2ccc(Cl)c([N+](=O)[O-])c2)ccc1O)C1CCCCC1`, the inhibition was -12.1% (inactive).

For the compound `Cc1cccc(N2CCN(C(=O)c3ccccc3NC(=O)C3CCCCC3C(=O)O)CC2)c1` (stereo not drawn), the inhibition was 0.78% (inactive).

For the compound `O=C(/C=C\c1cn(-c2ccccc2)nc1-c1cccs1)N1CCOCC1`, the inhibition was 13.8% (inactive).

`O=C(Cc1cccs1)Nc1cccc(-c2nc3ccccc3[nH]2)c1`: the inhibition was 12.3% (inactive).

Consider `CC(Sc1nc(-c2ccccc2)cc(C(F)(F)F)n1)C(=O)Nc1ccc2c(c1)OCO2` (stereo not drawn), for which the inhibition is 0.9% (inactive).

As to `Cc1ccc(NC(=O)Cn2nc(C)c3ccccc3c2=O)c(C)c1`, the inhibition is 8.82% (inactive).

In the case of `CC(C)(C)NC(=O)COC(=O)c1cc(Br)ccc1Cl`, the inhibition is -2.97% (inactive).

Turning to `C=C1c2cc(CC)ccc2NC(=O)N1c1ccc(C)cc1`, the inhibition was 5.36% (inactive).

With `CCCOC(=O)c1c(NC(=O)c2cnn3c2NC(c2ccccc2)CC3C(F)(F)F)sc2c1CCCC2` (stereo not drawn), the inhibition is -6.74% (inactive).

With `CC(NC(=S)Nc1ccc(S(N)(=O)=O)cc1)c1ccc2c(c1)OCO2` (stereo not drawn), the inhibition was 4.43% (inactive).

Consider `O=[N+]([O-])c1cc(S(=O)(=O)N2CCCC2)ccc1NN=C1CCCC1`, for which the inhibition is -1.82% (inactive).

As for `COC(=O)N/N=C/c1ccc(-c2ccc(Cl)c(Cl)c2)o1`, the inhibition is -7.04% (inactive).

Regarding `COCC(C)NC(=O)c1ccc(Cl)c(Cl)c1` (stereo not drawn), the inhibition was 27.4% (active).

As to `CCOC(=O)NC(=O)CSc1nnc(SCCC(=O)O)s1`, the inhibition is -4.2% (inactive).

As to `O=C(NCCOCc1ccc(Cl)cc1)c1ncn[nH]1`, the inhibition is 6.29% (inactive).

In the case of `Cc1nn(-c2ccccc2)c(-n2cccc2)c1C(=O)O`, the inhibition was 8.6% (inactive).

`CSc1ccc(/C=N/NC(=O)c2cccc(Cl)c2)cc1`: the inhibition was 9.93% (inactive).

With `CN(C)c1ccc(C(CNC(=O)c2ccc(F)cc2)c2c[nH]c3ccccc23)cc1` (stereo not drawn), the inhibition is 5.85% (inactive).

As for `O=C(CSc1nc2ccc([N+](=O)[O-])cc2[nH]1)c1ccc(Cl)cc1`, the inhibition is 5.51% (inactive).

With `Cc1ccc(/C=N\n2c(-c3ccccc3)n[nH]c2=S)s1`, the inhibition was 5.78% (inactive).

For the compound `N#Cc1ccccc1Sc1ccccc1C(=O)OCC(=O)NC1CCCCC1`, the inhibition was -1.21% (inactive).

For the compound `CCOC(=O)C1(S(=O)(=O)c2ccccc2)CCN(Cc2ccccc2)CC1`, the inhibition was -2.88% (inactive).

Turning to `Cc1ccc(-n2nc(C)c(/C=N/NC(=O)c3cccs3)c2Cl)cc1`, the inhibition was -3.43% (inactive).

On to `COc1cc(OC)cc(-c2nc3ccccc3c(=O)n2NC(=O)c2cccnc2Cl)c1`, for which the inhibition was 1.33% (inactive).

Consider `Cc1cc(Br)ccc1SCC(=O)OCC(=O)NCc1ccc2c(c1)OCO2`, for which the inhibition is 1.98% (inactive).

Consider `COC(=O)[C@H]1Cc2cnoc2C[C@]1(C)C(=O)O`, for which the inhibition is 13.5% (inactive).

For the compound `COc1ccc(C2COC(=O)C2=N)c(NC(=O)c2ccccc2)c1` (stereo not drawn), the inhibition is -8.91% (inactive).

Regarding `O=C(NCCc1ccccc1)C1CCN(S(=O)(=O)c2ccc(Br)s2)CC1`, the inhibition was -2.64% (inactive).

As to `COC(=O)c1ccccc1SC1CC(=O)N(c2cccc(C)c2)C1=O` (stereo not drawn), the inhibition is 10.2% (inactive).

In the case of `COc1ccc(N(C(=O)c2ccc(C)cc2)S(=O)(=O)c2cccs2)cc1`, the inhibition is 5.74% (inactive).

As to `Cc1cc(C(=O)COc2ccccc2[N+](=O)[O-])c(C)n1-c1cccc(S(=O)(=O)N2CCOCC2)c1`, the inhibition is -3.23% (inactive).

Consider `CN(C)CCNC(CC(=O)Nc1ccc(Cl)c(Cl)c1)C(=O)O` (stereo not drawn), for which the inhibition was -5.57% (inactive).

As for `CC(c1cccnc1)N(CCN(C)C)C(=O)Nc1ccc(Cl)c(Cl)c1` (stereo not drawn), the inhibition is 29.6% (active).

With `Cc1cccc(-n2c(C)cc(/C=N/NC(N)=S)c2C)c1`, the inhibition is -7.75% (inactive).

With `COc1ccc(NS(=O)(=O)c2cc(NC(=O)/C=C/c3cc(OC)c(OC)c(OC)c3)ccc2N2CCCCC2)cc1`, the inhibition was 5.85% (inactive).

Turning to `COc1ccc(C2CC(c3cccs3)=NN2C(=O)COC(=O)c2cc3ccccc3cc2O)cc1OC` (stereo not drawn), the inhibition was 12.7% (inactive).

As for `CC(C)(C)OC(=O)N/N=C/c1ccc(C(=O)O)cc1`, the inhibition is 1.78% (inactive).

As to `CCCCCCCCCOC1OC(CO)C(O)C(O)C1NC(C)=O` (stereo not drawn), the inhibition is -2.61% (inactive).

For the compound `CC1(C)CC(=O)C/C(=N\NC(=O)c2cccs2)C1`, the inhibition is 9.6% (inactive).

As for `COc1cccc(NC(=O)Cc2ccc(C)cc2)c1`, the inhibition was 4.68% (inactive).

With `COc1ccccc1C(=O)N1CC2(C)CC1CC(C)(C)C2` (stereo not drawn), the inhibition is 1.39% (inactive).

As for `COC(=O)c1cc(NC(=O)Cc2ccccc2[N+](=O)[O-])ccc1Cl`, the inhibition is 16.4% (inactive).

As to `COc1ccc(/C=C/C(=O)Nc2ccc3c(c2)OCCO3)cc1OC`, the inhibition is 12.7% (inactive).

Take `CN(C)S(=O)(=O)c1cccc(NC(=O)COC(=O)C2(c3ccccc3F)CCCC2)c1`: the inhibition was 31.7% (active).

On to `O=C1CCCN1CCCNc1ncnc2c1[nH]c1ccccc12`, for which the inhibition was 22.8% (inactive).

With `Cc1cc(Oc2ccc(Cl)cc2)nc(SCC(=O)c2ccccc2)n1`, the inhibition is -1.42% (inactive).

On to `O=[N+]([O-])c1ccc(N2CCN(S(=O)(=O)c3ccccc3)CC2)cc1N1CCc2ccccc2C1`, for which the inhibition was 1.38% (inactive).

Take `Fc1ccc2[nH]c3c(N4CCN(Cc5ccc6c(c5)OCO6)CC4)ncnc3c2c1`: the inhibition was 44.8% (active).

`Cc1c(C(=O)Nc2cccc(-c3nnc4n3CCCCC4)c2)oc2ccccc12`: the inhibition was -1.52% (inactive).

Take `O=C(Cc1ccccc1)NNC1CC(=O)N(c2ccc(Br)cc2)C1=O` (stereo not drawn): the inhibition is -17.6% (inactive).

On to `O=C(CSC(=S)N1CCOCC1)c1ccccc1`, for which the inhibition was 5.48% (inactive).

For `CCOC(=O)/C(=N\Nc1cc(Cl)ccc1Cl)N1CCN(C)CC1`, the inhibition was -4.67% (inactive).

On to `O=C(Nn1c(-c2ccccc2)nc2ccccc2c1=O)c1ccc([N+](=O)[O-])cc1`, for which the inhibition was -0.78% (inactive).

For `COc1cc(C(=O)NNC(=O)c2ccc(S(=O)(=O)N3CCCCC3)cc2)cc(OC)c1OC`, the inhibition was 9.59% (inactive).

Consider `COC(=O)Cc1cc(=O)oc2c(C)c(O)ccc12`, for which the inhibition is 39.2% (active).

Take `CC(C)OCCCNc1ncnc2c1[nH]c1ccc(F)cc12`: the inhibition is 35.1% (active).

For `C/C(CC1CC(C)(C)OC1=O)=N/Nc1nc(-c2ccccc2)cs1` (stereo not drawn), the inhibition was 7.6% (inactive).

For `C=CCNC(=S)NNC(=O)c1ccc(Br)o1`, the inhibition is 0.37% (inactive).

As for `Clc1ccccc1SCc1nc2ccccc2[nH]1`, the inhibition is 7.26% (inactive).

In the case of `Cc1ccc(C(=O)NC(=S)Nc2ccc3[nH]c(=O)[nH]c3c2)cc1C`, the inhibition is -6.84% (inactive).

Turning to `CCCn1nc(C(=O)Nc2ccc3nc(C)sc3c2)c2ccccc2c1=O`, the inhibition was -3.02% (inactive).

On to `COc1ccc(NC(=O)CN(Cc2ccccc2)S(C)(=O)=O)cc1OC`, for which the inhibition is -9.1% (inactive).
